Test results: the supplement of paper PMC9477273

tested on: DRIVER-selected RNA biosensor (aptazyme) pool; test: maximum fold change of ribozyme cleavage across biosensor pool versus no-compound control; higher = stronger biosensor response (ligand inhibits cleavage); details: 10 µM
Procedure: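 CleaveSeq: a pool of resynthesized hammerhead-ribozyme RNA biosensors (sTRSV scaffold with randomized loops, 1,730 sequences) was T7-transcribed at 37 °C for 15-30 min with a single compound at 10 µM. Cleaved and uncleaved products were counted by NGS, and fold change of cleavage was computed against the DMSO-only condition. The value is the maximum fold change of cleavage over all biosensors in the pool. About 255 compounds were tested individually.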

SMILES	maximum fold change
CCOC(=O)N1CCN(C(=O)C2=C(C)C(=O)OC23CCCCC3)CC1	4.06
CCOc1ccc(S(=O)(=O)N2CCN(Cc3ccccc3)CC2)c2cccnc12	5.08
CC1=C(c2ccc(C)cc2)S(=O)(=O)N=C1NCCCN1CCc2ccccc2C1	3.69
CCOC(=O)N1CCC(NC(=O)c2ccc(CS(=O)c3cccc(C)c3)o2)CC1 (stereo not given)	2.53
O=C(NCc1cccc(Cl)c1)c1cnc2ccccn2c1=O	7.03
CCOC(=O)C1=C(C)Nc2nc(-c3cccs3)nn2C1c1ccc(C#N)cc1 (stereo not given)	1.85
Cc1oc2ncn3nc(-c4ccc(F)cc4)nc3c2c1C	10.5
CCOCCCNC(=O)/C(C#N)=C/c1c(Oc2ccc(Br)cc2)nc2ccccn2c1=O	3.31
O=C(Cn1ccc2cc(S(=O)(=O)N3CCCC3)ccc21)NC1CC1	2.36
CCNC(=S)N1CCN=C1Nc1nc(C)cc(C)n1	2.17
N#C/C(=Cc1c(Oc2cccc(c2)C)nc2n(c1=O)cccc2)/c1nc2c([nH]1)cccc2	7.83
CCOc1cc2c(cc1OCC)C1C(C(=O)NCc3cccnc3)c3ccccc3C(=O)N1CC2 (stereo not given)	4.02
CC1CCN(CCCNC(=O)c2ccc(CS(=O)(=O)Cc3ccc(Cl)cc3)o2)CC1	2.2
Cc1cc(C2C(=O)c3ccccc3C2=O)nc2ccccc12	11.3
Cc1cc2c(c(=O)n1CCN(C)C)C(c1cccc(Br)c1)C(C#N)=C(N)O2 (stereo not given)	2.39
COc1ccc(-c2c(C)nn3c(N)c(C#N)cnc23)cc1OC	4.07
Cc1ccc2c(CNC3CCC(C)CC3)c(C(=O)O)n(Cc3ccccc3F)c2c1 (stereo not given)	2.5
COCCNC(=O)c1ccc(CS(=O)Cc2ccc(Cl)cc2)o1 (stereo not given)	3.58
Cc1ccc(C)c(Cn2c(C)c(CNCCCN3CCCC3=O)c(C(=O)O)c2C)c1	2.12
Clc1ccc2nc3c4ccccc4cnn3c2c1	3.12

SMILES	maximum fold change
C=Cc1ccc(Cn2c(C(=O)O)c(CNCC3CCCO3)c3ccc(C)cc32)cc1 (stereo not given)	2.75
CC(=O)N1C(=N)S/C(=C/c2cc3ccc(C)cc3nc2O)C1=O	7.51
CCCN(CCC)CCCNS(=O)(=O)c1ccc(OCC)c2ncccc12	2.96
O=C(CCNC(=O)Cn1cnc2sc3c(c2c1=O)CCCC3)NCC1CCCO1 (stereo not given)	3.04
CN1C(=O)c2ccccc2C(C(=O)O)C1c1c[nH]c2ccccc12 (stereo not given)	2.39
COc1ccc(CN2CCN(Cc3csc(C)c3C)CC2)c(OC)c1OC	2.47
O=C1N=c2sc(nn2C(=N)/C/1=Cc1c[nH]c2c1cccc2)N1CCCC1	7.4
CCOC(=O)c1cc(-c2ccc(C)cc2)n(CC(=O)NC(C)CC)c1C (stereo not given)	2.38
CCOC(=O)c1cnc2c(OC)cccc2c1NCC1COc2ccccc2O1 (stereo not given)	7.13
CCOc1cc2c(cc1OCC)C1C(C(=O)N(CC)Cc3ccccc3)c3ccccc3C(=O)N1CC2 (stereo not given)	3.54
CNc1cnn(C23CC4CC(CC(CC(=O)O)(C4)C2)C3)c(=O)c1Cl	4.5
Cc1ccccc1-c1nc(CS(=O)(=O)CC(=O)NC2CCCCC2C)c(C)o1 (stereo not given)	2.07
Cc1ccc(CNC(=O)c2cc3c(=O)oc4ccccc4c3s2)o1	3.09
Cc1oc(-c2ccccc2F)nc1CS(=O)(=O)CC(=O)NC1CCCC(C)C1C (stereo not given)	4.66
COc1ccc(S(=O)(=O)N2CCCN(CC(=O)C(C)(C)C)CC2)cc1	2.33
O=C(NC1CCN(Cc2ccccc2)CC1)c1cc2c(=O)oc3ccccc3c2s1	7.21
CC(C)CCNC(=O)Cn1c2c(c(-c3ccccc3Cl)cc1=O)CCC2	2.06
O=C(NCCCc1ccccc1)C1CCN(c2nnc(N3CCCC3=O)s2)CC1	3.05
COc1ccc(Br)cc1CNCc1sc(C(=O)O)cc1C	3.28
CCN1CCN(C(=O)c2cc(C)nn2-c2ccccc2)CC1	2.67
